# Rows were chosen to be rich in hits. Some 2.5% of all compounds tested hit in one or more screens of this group.
# ULK1 primary = blocks human autophagy kinase ULK1 | O75385 | AlphaScreen Atg13 phosphorylation by ULK1, luminescence | inhibition, % at 5.96 µM | 1.9% of 30,000 active; in the data active = inhibition above about 43%;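 note: 0% = median of compound wells and 100% = no enzyme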
# Target sequence (O75385 whole entry, looked up): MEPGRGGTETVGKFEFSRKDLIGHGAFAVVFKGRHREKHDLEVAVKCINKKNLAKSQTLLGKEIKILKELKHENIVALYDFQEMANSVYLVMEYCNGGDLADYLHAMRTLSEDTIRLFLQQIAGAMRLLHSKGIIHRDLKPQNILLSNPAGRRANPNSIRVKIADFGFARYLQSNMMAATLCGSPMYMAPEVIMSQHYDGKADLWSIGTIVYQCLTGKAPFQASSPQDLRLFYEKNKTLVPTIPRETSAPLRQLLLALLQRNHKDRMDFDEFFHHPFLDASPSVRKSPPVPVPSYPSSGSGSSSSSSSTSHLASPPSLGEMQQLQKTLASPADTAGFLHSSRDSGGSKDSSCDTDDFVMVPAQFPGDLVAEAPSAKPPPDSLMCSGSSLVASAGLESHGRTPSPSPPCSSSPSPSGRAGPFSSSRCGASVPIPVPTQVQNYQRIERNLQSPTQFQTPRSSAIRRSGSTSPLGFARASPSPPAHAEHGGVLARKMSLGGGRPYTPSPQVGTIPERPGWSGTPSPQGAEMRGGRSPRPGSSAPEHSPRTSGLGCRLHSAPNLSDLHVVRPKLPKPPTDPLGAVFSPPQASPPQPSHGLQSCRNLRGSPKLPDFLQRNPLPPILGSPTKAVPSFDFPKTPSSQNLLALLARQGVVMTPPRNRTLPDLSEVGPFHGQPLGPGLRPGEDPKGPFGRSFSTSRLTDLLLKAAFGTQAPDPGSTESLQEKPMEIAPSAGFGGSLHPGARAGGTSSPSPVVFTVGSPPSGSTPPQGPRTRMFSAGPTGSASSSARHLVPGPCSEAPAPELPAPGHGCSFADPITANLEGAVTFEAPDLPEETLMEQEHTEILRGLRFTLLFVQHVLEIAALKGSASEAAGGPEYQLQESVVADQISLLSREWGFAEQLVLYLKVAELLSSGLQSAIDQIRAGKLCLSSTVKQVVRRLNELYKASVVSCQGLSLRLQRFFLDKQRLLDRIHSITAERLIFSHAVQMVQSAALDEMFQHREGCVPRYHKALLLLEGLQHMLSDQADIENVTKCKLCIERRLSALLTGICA
# ASK1 primary = human ASK1 kinase inhibition, primary screen; Q99683; AlphaScreen MKK6 phosphorylation by ASK1, luminescence; inhibition, % at 7.44 µM; 0.99% of 22,000 active; AID 1159602; in the data active = inhibition above about 35%;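 note: 0% = median of compound wells and 100% = no enzyme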
# Active calls of the source: *; . = not tested or not shown; ! = not confirmed by another sample.
SMILES,ULK1 primary,ASK1 primary
O=C1CCCN1CCn1cnc2c(NCc3ccccc3)nc(NCc3cccnc3)nc21,-2,-7
COc1cc(NC(=O)Cc2cn(-c3ccc(N4CCOCC4)nn3)c3ccccc23)cc(OC)c1OC,4,0
CNC(=O)c1cnccc1Nc1cc(Nc2ccc3c(c2)CC(=O)N3)ncc1C(F)(F)F,19,-1
COc1cc(N2CCOCC2)ccc1Nc1cc(Nc2ccc(F)cc2OC)c(C(F)(F)F)cn1,26,18
Cc1cncc2cccc(NC3CCCNC3)c12 (centres undefined),72*,12
CNC(=O)c1ccc2cnc(Nc3ccc(-n4cnc(N5CCOCC5)n4)cc3)nc2c1,50*,-45
CCCNC(=O)Cc1cn(-c2ccc(Nc3ccc(C(F)(F)F)cc3)nn2)c2ccccc12,-1,0
Nc1ccc(O)c(C(=O)O)c1,55*,.
OCC1CCCN1c1nc(NCc2ccccc2)c2ncn(-c3ccsc3)c2n1 (centres undefined),-11,5
Oc1ccc(CCNc2nc(Nc3ccncc3)nc3nc[nH]c23)cc1,51*,-71
COc1cc2nc(NCCN3CCOCC3)nc(Nc3ccc(N4CCOCC4)cc3)c2cc1OC,5,4
Cc1noc(C)c1-c1nc2ncnc(NCc3cccc(C(F)(F)F)c3)c2[nH]1,6,1
O=C(Nc1ccc2[nH]ncc2c1)[C@H]1CCCN1,45*,-12
COC(=O)[C@@H](N)Cc1ccc(O)c(O)c1,14,.
N[C@@H]1CC[C@@H](C(=O)Nc2ccc3[nH]ncc3c2)C1,65*,-3
FC(F)(F)c1ccc(Cn2cnc3c(Nc4ccc5c(c4)OCO5)nc(N4CCN(Cc5ccc6c(c5)OCO6)CC4)nc32)cc1,10,35
CCN(CC)C(=O)C1CCCN(c2nc(NCc3nc4ccccc4[nH]3)c3cc(OC)c(OC)cc3n2)C1 (centres undefined),49*,-16
Cc1ncc2c(Nc3ccc(S(C)(=O)=O)cc3)nc3ccccc3n12,8,.
CCN(CC)c1nc(NCCc2ccc(O)cc2)nc(N2CCN(c3ccccn3)CC2)n1,-9,7
FC(F)(F)c1ccc(Cn2cnc3c(NCc4nc5ccccc5[nH]4)nc(Nc4ccccc4)nc32)cc1,6,0
Cn1cc(-c2ccc3cnc(Nc4ccc(N5CCOCC5)nc4)nc3c2Cl)cn1,78*,22
O=C(NCCc1ccc(O)cc1)c1cc(Nc2ccc(C(F)(F)F)cc2)nc2ccccc12,-14,2
COc1cc(Nc2nc(-c3ccccc3)ncc2C)cc(OC)c1OC,49*,16
CC(=O)c1cccc(-c2nc3c(NC4CC4)ncnc3n2C(C)C)c1,7,-16
CC(C)n1cnc2c(Nc3ccc4c(c3)OCO4)nc(N3CCC(N4CCOCC4)CC3)nc21,23,10
SMILES,ULK1 primary,ASK1 primary
COc1cnc(Nc2ccc(N3CCOCC3)cc2)nc1Nc1ccccc1C(N)=O,85*,-83
CNC(=O)c1ccccc1Nc1cc(Nc2ccc(N3CCOCC3)cc2)ncc1C(F)(F)F,90*,1
O=C(Nc1ccc(N2CCOCC2)cc1)c1ccnc(NCCN2CCOCC2)c1,47*,-18
O=C(Cc1cn(-c2ccc(Nc3ccccc3)nn2)c2ccccc12)NCc1nc2ccccc2[nH]1,9,3
OCCNc1nc(N2CCN(c3ccccn3)CC2)nc2c1ncn2Cc1ccc(C(F)(F)F)cc1,-32,7
O=C(Cc1cn(-c2ccc(Nc3ccncn3)nn2)c2ccccc12)NCc1ccccc1,27,1
NS(=O)(=O)c1ccc(Nc2nccc(-c3ccc(Nc4ccccc4)cc3)n2)cc1,-4,-59
Cc1cnc(Nc2nccc3ccccc23)nc1NCCc1ccc(O)cc1,4,-18
Cc1ncn(-c2ccc(Nc3ncc4cccc(-c5cnn(C)c5)c4n3)cc2)n1,25,-8
NC(=O)c1cnc(N2CCN(Cc3ccc4c(c3)OCO4)CC2)s1,12,9
CC(C)NC(=O)c1cccc(NC(=O)Nc2ccc(-c3ncnc4nc[nH]c34)cc2)c1,19,26
CCOc1cc(/C=N\NC(=O)c2n[nH]c3c2CCCC3)ccc1O,44*,.
CC(C)n1cnc2c(NCCCN3CCCC3=O)nc(Nc3ccc(C(F)(F)F)cc3)nc21,-6,2
FC(F)(F)c1ccc(Cn2cnc3c(NCc4ccccc4)nc(Nc4ccc(C(F)(F)F)cc4)nc32)cc1,-6,-8
O=C1CCCN1CCCNc1nc(Nc2ccccc2)c2[nH]cnc2n1,4,19
CC(C)n1cnc2c(NC3CCN(Cc4ccccc4)CC3)nc(-c3cccc(N)c3)nc21,-10,-2
COc1ccc(CCNc2nc(Nc3cnccn3)nc3c2ncn3C2CCCCC2)cc1,15,-1
Cc1cnc(Nc2ccccc2)nc1NCCOc1ccccc1,15,3
CC(=O)c1cccc(-c2nc(NCCO)c3[nH]cnc3n2)c1,3,5
N#Cc1cc(-c2ccnc(Nc3ccc(-n4cnc(N5CCOCC5)n4)cc3)n2)cc(N2CCCC(O)C2)c1 (centres undefined),6,14
N[C@@H](Cc1cc(I)c(Oc2cc(I)c(O)c(I)c2)c(I)c1)C(=O)O,79*,.
Cc1ncn(-c2ccc(Nc3nccc(-c4ccc(N5CCCC(CO)C5)c(C#N)c4)n3)cc2)n1 (centres undefined),65*,0
CCOC(=O)c1c(-c2cnn(C)c2)ccc2cnc(Nc3ccc(-n4cnc(N5CCOCC5)n4)cc3)nc12,60*,-8
Cc1ncn(-c2ccc(Nc3nccc(-c4ccc(C#N)c(N5CCOCC5)c4)n3)cc2)n1,-20,1
